Peg3 imprint = inducers of genomic imprint erasure in mouse ES cells; Potency, µM (series often up to 60.7 µM), inactives show at the highest dose activity change, positive = activation, hits mostly activators; AID 1948; mouse ES Peg3-LacZ reporter, beta-gal luminescence, 40 h; 110,000 compounds, 0.02% hits
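Each well holds 300 Peg3LacZ-Neo (maternal) female ES cells incubated 40 h at 37C, 5% CO2. LacZ is measured by BetaGlo luminescence, with AC50 and maximum efficacy derived from dose-response curves.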
p53ts 32C kill = kills p53ts cells at the permissive temperature; H1299-p53A138V at 32C, ATP luminescence viability, 24 h; Potency, µM (highest dose often 46.1 µM), inactives show at the highest dose activity change, negative = cytotoxicity, most hits filed as cytotoxic; 130,000 compounds, 0.93% hits; AID 924;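 also: 0% = DMSO and -100% = full killing by reference compound; nearly all actives have a fitted effect of over 55% in size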
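ATP-content luminescence (ATPlite) read-out after 24 h compound exposure at 32C in H1299-p53A138V cells (600/well). Tested up to 46 uM. Normalized to DMSO (0%) and 100 uM tamoxifen (100% killing); Hill-fit AC50.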
IkB sig inh = inhibitors of IkB signaling in ABC-DLBCL cells | ABC-DLBCL IkBa-CBG/CBR dual luciferase ratio, 4 h; response scale: scaled: untreated 0%, proteasome inhibitor 100% | Potency, µM (series often up to 57.1 µM), without a hit: at the highest dose IkBa stabilization activation | 110,000 compounds, 0.04% hits; active = well fitted curve in the direction sought with a large enough effect in the signal ratio, not every such curve was filed as active; inconclusive = small, poorly fitted or top-dose-only effect, or a change in a side signal; the % refers to the signal ratio;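 also: the direction sought is a rising ratio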
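In this assay, an IκBα–CBG68 fusion accumulates when IKK-driven degradation is blocked; native CBR normalizes for cell number. OCI-Ly3 cells were treated 4 h with compound and doxycycline, then green and red light read after Chroma-Glo addition.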
p53ts 39C kill = cytotoxicity in p53ts cells at nonpermissive temperature. H1299-p53A138V viability at 39C, ATP luminescence, 24 h. Potency, µM (highest dose often 46.1 µM), without a hit: top-dose activity change, negative = cell killing, actives largely listed as cytotoxic. 130,000 compounds, 1.5% hits. AID 902; also: % is scaled to controls: 0 for no effect and ±100 for the full control effect; nearly all actives have a fitted effect of over 55% in size
* hit, by the source's call; [ ] = dose if it differs, or a comment. Hits are enriched below; roughly 1.8% of the tested compounds scored in any of these assays. Unless noted, calls follow the shape of the dose curve; as a rule, active = well fitted curve in the direction sought with a large enough effect; inconclusive = small, poorly fitted or top-dose-only effect, or another doubt; inactive = no such curve, though single readings can be large; an effect the other way counts as inactive or inconclusive. Potency is read from the fitted curve at half-maximal effect.

Screening CN(CCc1ccc(Cl)c(Cl)c1)CCN1CCCCCC1 returned Peg3 imprint -22%, p53ts 32C kill inconclusive, IkB sig inh 0% and p53ts 39C kill 16µM*.
O=C(O)c1ccc(N[C@H](c2ccccc2)c2ccc3cccnc3c2O)cc1 was read as Peg3 imprint -11%[10.9 µM], p53ts 32C kill -9%[9.22 µM], IkB sig inh 6%[11.4 µM] and p53ts 39C kill inconclusive.
For O=C(Nc1nc2c(s1)C(=O)CCC2)c1ccccc1 the results were Peg3 imprint -93%, p53ts 32C kill 13µM*, IkB sig inh inconclusive and p53ts 39C kill 16µM*.
For CCCCOc1ccc(C(=O)Nc2cccc(C)n2)cc1 the results were Peg3 imprint 3%, p53ts 32C kill 13µM*, IkB sig inh inconclusive and p53ts 39C kill 16µM*.
For CC(C)(C)OC(=O)N1CCC(c2c(C(=O)NCCN3CCC(Cc4ccccc4)CC3)cnn2-c2ccc(F)cc2)CC1 the results were Peg3 imprint -10%[10.9 µM], p53ts 32C kill inconclusive, IkB sig inh inconclusive and p53ts 39C kill 25µM*.
Screening Cc1cccc(Cc2c(C)nc3nc(SCC(=O)NC4CCCCC4)nn3c2C)c1 returned Peg3 imprint -12%[10.9 µM], p53ts 32C kill 4%, IkB sig inh inconclusive and p53ts 39C kill -18%.
`O=C(NCCc1ccc(Cl)cc1)c1ccc2c(c1)nc1n2CCOC1` gave Peg3 imprint 20%[10.9 µM], p53ts 32C kill -11%, IkB sig inh inconclusive and p53ts 39C kill -23%.
CCOc1ccc(CCNC(=O)CCCn2nc(C)c3sc4ccccc4c3c2=O)cc1 was read as Peg3 imprint -10%[10.9 µM], p53ts 32C kill -17%, IkB sig inh 0% and p53ts 39C kill inconclusive.
For Cc1cc(C)cc(OCCCn2c(CCNC(=O)C3CCCCC3)nc3ccccc32)c1 the results were Peg3 imprint -15%[10.9 µM], p53ts 32C kill -8%, IkB sig inh inconclusive and p53ts 39C kill inconclusive.
Screening Cc1ccc2cc3c(N)c(C(=O)N4CCOCC4)sc3nc2c1 returned Peg3 imprint -80%, p53ts 32C kill inconclusive, IkB sig inh inconclusive and p53ts 39C kill inconclusive.
CC1=C(C(=O)OC2CCCCCC2)C(c2cccc(Cl)c2)CC(=O)N1 (stereo not drawn) was read as Peg3 imprint -13%[10.9 µM], p53ts 32C kill -19%, IkB sig inh inconclusive and p53ts 39C kill 20µM*.
`O=c1oc(-c2cccs2)nc2sc3c(c12)CCCCC3` gave Peg3 imprint 5%, p53ts 32C kill 13µM*, IkB sig inh inconclusive and p53ts 39C kill 10µM*.
`CC(C)(C)c1ccc(C(=O)/C=C2\NC(=O)CS2)cc1` gave Peg3 imprint -57%, p53ts 32C kill 10µM*, IkB sig inh -1% and p53ts 39C kill 7.9µM*.
`COc1ccc(S(=O)(=O)N(C)CC(=O)O)cc1C` gave p53ts 32C kill 0% and p53ts 39C kill 3%.
`O=C(O)C12CC3(C(=O)O)CC(C(=O)O)(CC(C(=O)O)(C1)C3=O)C2=O` gave Peg3 imprint -6%[10.9 µM], p53ts 32C kill 1%[9.22 µM], IkB sig inh 0%[11.4 µM] and p53ts 39C kill 3%[9.22 µM].
CCC(C)Nc1ncnc2c1cnn2-c1ccc(F)cc1 (stereo not drawn) was read as Peg3 imprint -9%[10.9 µM], p53ts 32C kill inconclusive, IkB sig inh inconclusive and p53ts 39C kill 7.9µM*.
For COc1ccc(-n2nc(C(=O)N3CCCC(C)C3)c3c4ccccc4n(C)c3c2=O)cc1Cl (stereo not drawn) the results were Peg3 imprint 10%[10.9 µM], p53ts 32C kill 6%, IkB sig inh inconclusive and p53ts 39C kill -2%.
Screening O=C1C(=O)c2ccccc2C(O)=C1Cc1ccccc1 returned Peg3 imprint -2%[10.9 µM], p53ts 32C kill -4%[9.22 µM], IkB sig inh 2%[11.4 µM] and p53ts 39C kill 4%[9.22 µM].
For Cc1ccc(C(=O)Nc2ccc3c(c2)OCO3)o1 the results were Peg3 imprint -85%, p53ts 32C kill 10µM*, IkB sig inh 0% and p53ts 39C kill inconclusive.
Screening CCOc1ccc(NC(=O)c2ccccc2O)cc1 returned Peg3 imprint -67%, p53ts 32C kill 7.9µM*, IkB sig inh inconclusive and p53ts 39C kill 7.9µM*.
`O=C(CSc1nnc2[nH]c(=O)cc(-c3ccccc3)n12)Nc1ccc(F)cc1F` gave Peg3 imprint 4%[10.9 µM], p53ts 32C kill inconclusive, IkB sig inh 6% and p53ts 39C kill 3.2µM*.
Screening CCCCN(C)C(=O)c1ccc2c(=O)n3nc(Nc4cc(C)ccc4C)sc3nc2c1 returned Peg3 imprint -5%[10.9 µM], p53ts 32C kill 8%, IkB sig inh 2% and p53ts 39C kill -8%.
For COc1ccc(-c2cc([C@H](O)[C@@H]3CCCCN3)c3ccccc3n2)cc1 the results were p53ts 32C kill -2%[9.22 µM], IkB sig inh 5%[11.4 µM] and p53ts 39C kill -18%[9.22 µM].
`O=S(=O)(c1cccc(C(F)(F)F)c1)n1c(/C=C/c2ccccc2)nc2ccccc21` gave Peg3 imprint -29%[10.9 µM], p53ts 32C kill 13µM*, IkB sig inh -1% and p53ts 39C kill 13µM*.
For CC1CCN(C(=O)CN2c3ccc(C(C)C)cc3-c3ccccc3S2(=O)=O)CC1 the results were Peg3 imprint -19%[10.9 µM], p53ts 32C kill -1%, IkB sig inh inconclusive and p53ts 39C kill -17%.
Screening Fc1ccc(Cc2cn3cc(-c4ccccc4)nc3s2)cc1 returned Peg3 imprint -20%[10.9 µM], p53ts 32C kill 3.2µM*, IkB sig inh inconclusive and p53ts 39C kill 2.5µM*.
Cc1occc1-c1nc(-c2ccncc2)no1 was read as Peg3 imprint -63%, p53ts 32C kill -7%, IkB sig inh 1% and p53ts 39C kill -2%.
CC[C@]1(O)C[C@H]2CN(CCc3c([nH]c4ccccc34)[C@](C(=O)OC)(c3cc4c(cc3OC)N(C=O)[C@H]3[C@@](O)(C(=O)OC)[C@H](OC(C)=O)[C@@]5(CC)C=CCN6CC[C@]43[C@H]65)C2)C1 was read as p53ts 32C kill inconclusive, IkB sig inh inconclusive and p53ts 39C kill 32µM*.
For CC(=O)Oc1ccc2c(c1)CCC1C2CC[C@]2(C)C(OC(C)=O)CCC12 (stereo partly drawn) the results were Peg3 imprint -20%, p53ts 32C kill inconclusive and p53ts 39C kill 25µM*.
For CC(C)N(CCNC(=O)c1ccc(Cc2nc3ccccc3[nH]2)cc1)C(C)C the results were p53ts 32C kill 1% and p53ts 39C kill 1%.
Screening Cc1nn(CCCC(=O)NCCc2ccc(Cl)cc2)c(=O)c2c1sc1ccccc12 returned Peg3 imprint -23%[10.9 µM], p53ts 32C kill inconclusive, IkB sig inh 2% and p53ts 39C kill 20µM*.
Screening CC(C)(C)C(=O)Nc1ccc(-c2cn3ccsc3n2)cc1 returned Peg3 imprint -52%, p53ts 32C kill 0.63µM*, IkB sig inh 0% and p53ts 39C kill 0.79µM*.
`Cc1ccc(-n2c(=O)c3ccc(C(=O)NCc4ccco4)cc3n(Cc3ccccc3Cl)c2=O)cc1` gave Peg3 imprint 14%[10.9 µM], p53ts 32C kill 2%, IkB sig inh -3% and p53ts 39C kill 22%.
Screening N#C[C@@H](Cc1ccc(O)c(O)c1)C(=O)N1CCc2ccccc21 returned p53ts 32C kill 60%, IkB sig inh 2% and p53ts 39C kill 43%.

Source: PubChem BioAssay
